Measurements reported in PubChem BioAssay AID934 (National Center for Advancing Translational Sciences (NCATS), 2007).
Results filed as inconclusive are left out. A number with no mark means an inactive call. Activity calls are given as the source filed them. Calls come from the whole dose curve; as a rule, active = well fitted activation curve with a large enough effect; inconclusive = small, poorly fitted or top-dose-only effect; inactive = flat fitted curve, though single readings scatter.

Assay: Parental Cell Counter Screen for Stat Signaling Pathway Assay
Settings: ME-180 (cervical carcinoma) parental cells, blue fluorescence artefact counter-screen; series mostly up to 38.3 µM; activity (fluorescence increase): at the top concentration
Excerpt: NIH Molecular Libraries Screening Centers Network [MLSCN] NIH Chemical Genomics Center [NCGC] MLSCN Grant: None NCGC Assay Overview: This assay is a counter screen for the Stat signaling pathway assay (PubChem AID 446). The Stat assay is cell-based and measures Interleukin 6 (IL-6) mediated modulation of a beta-lactamase reporter gene controlled by a STAT inducible element (SIE-bla cells, Invitrogen). IL-6 is a cytokine that signals via the JAK/STAT pathway and is implicated in cancer and inflammation. […] Compounds active in the parental ME-180 cells are likely fluorescent.
NCGC Assay Protocol Summary: Cells were trypsinized, washed in assay medium (AM, OPTI MEM with 0.5% fetal bovine serum, 0.1 mM nonessential amino acids, 1 mM sodium pyruvate, 10mM HEPES pH 7.3, 100U/ml penicillin, and 100 ug/ml streptomycin) and suspended at […] in AM. Approximately 2500 cells in 5 uL/well was dispensed into 1536-well plates and the cells were incubated overnight at 37 C. 23 nL of compound were delivered by a pin tool and 1 uL of IL-6 (40 pM final concentration in AM) was added. After plates were incubated at 37 C for 5 hrs, 1uL of detector mix (LiveBLAzerTM, Invitrogen) was added, the plates incubated at room temperature for 2.5 hrs, and fluorescence intensity at 460 and 530 nm emissions was measured at 405 nm excitation by an Envision (Perkin Elmer).

| SMILES | activity (fluorescence increase) | Potency |
| --- | --- | --- |
| CCC(=O)Nc1nc(C)c(Oc2ccccc2)c(=O)[nH]1 | 1.85% | – |
| CCN(CC)CCNc1ccc(CO)c2sc3ccccc3c(=O)c12 | -13.1% | – |
| COc1cccc2c1C(=O)c1c(O)c3c(c(O)c1C2=O)C[C@](O)(C(=O)CO)C[C@H]3O[C@@H]1C[C@H](N)[C@H](O)[C@H](C)O1 | 10.3% | – |
| CCSc1nc(N)c(C#N)c(-c2ccccc2Cl)c1C#N | 13.9% | – |
| CN1CCc2c(sc3ncn4nc(-c5ccccc5O)nc4c23)C1 | – | 31.6 µM (active) |
| COc1cccc2c1[C@H](CO)N1[C@H](C#N)[C@@H]3C[C@H](C(=O)O)[C@@H]([C@@H]1C2)N3C | 12.3% | – |
| CC[C@@H]1CN2CCc3cc(OC)c(OC)cc3[C@H]2C[C@@H]1C[C@@H]1NCCc2cc(OC)c(OC)cc21 | 9.35% | – |
| COc1cccc2c1C(=O)c1c(O)c3c(c(O)c1C2=O)C[C@@](O)(C(=O)CO)C[C@@H]3O[C@H]1C[C@H](N)[C@H](O)[C@H](C)O1 | 17.6% | – |
| CCCCCCc1cc2cc(-c3nnc(-c4ccccc4O)o3)c(=O)oc2cc1O | – | 0.0126 µM (active) |
| O=C(O)c1c(Br)c(Br)c(Br)c(Br)c1C1c2ccc(O)cc2Oc2cc(O)ccc21 | 8.49% | – |
| CC[C@@H]1CN2CCc3cc(OC)c(OC)cc3[C@H]2C[C@@H]1C[C@H]1NCCc2cc(OC)c(OC)cc21 | 7.48% | – |
| ClC(=Nc1cccc2ccccc12)N(c1ccccc1)c1ccccc1 | 7.48% | – |
| CC1CCN(c2oc(-c3ccccc3Cl)nc2C#N)CC1 | 6.48% | – |
| Fc1ccc2[nH]c3c(N4CCN(Cc5ccc6c(c5)OCO6)CC4)ncnc3c2c1 | 12% | – |
| COc1ccc(C[C@@H]2C(=O)N[C@H](C)C(=O)N(C)[C@@H]3Cc4ccc(cc4)Oc4cc(ccc4O)C[C@H](C(=O)N[C@@H](C)C(=O)N[C@H](C)C(=O)N2C)N(C)C3=O)cc1 | 10.4% | – |
| C=C1C(=O)O[C@@H]2[C@@H]1CC/C(C)=C\CC[C@@]1(C)O[C@H]21 | 28.3% | – |
| C[n+]1cc2c3c(ccc2c2ccc4cc5c(cc4c21)OCO5)OCO3 | – | 10 µM (active) |
| O=C(Oc1oc(-c2ccco2)nc1C=Nc1ccccc1)c1ccoc1 | 3.7% | – |
| CCCCc1nc(NCCNC(=O)c2ccco2)c(C#N)c2c1CSC(C)(C)C2 | 25.9% | – |
| N=C(N)SCc1cccc2c(=O)cc(-c3ccccc3)oc12 | 8.49% | – |

| SMILES | activity (fluorescence increase) | Potency |
| --- | --- | --- |
| CCOC(=O)CCc1c(C)c(C#N)c2[nH]c3ccccc3n2c1=O | 16.7% | – |
| O=c1c(O)c(-c2ccc(O)c(O)c2)oc2cc(O)cc(O)c12 | 15.9% | – |
| COc1c2c(nc3ccccc13)O[C@@H]([C@@](C)(O)CO)C2 | 9.35% | – |
| CC1CCN(CC[S-])CC1.O.O.[Cl][Pt] | 28.3% | – |
| O=C1CC(N(O)C2CC(=O)N(Cc3ccccc3)C2=O)C(=O)N1Cc1ccccc1 (stereo not given) | 21.3% | – |
| CC(C)(C)C1CCC2(CC1)C(C#N)=C(SCC(=O)Nc1ccccc1)NC(=O)C2C#N (stereo not given) | 24.1% | – |
| Nc1ncnc2c1ncn2[C@@H]1O[C@@H](CO)[C@H](O)[C@@H]1O | 11.2% | – |
| ClC(Br)=C(n1cnc2ccccc21)n1cnc2ccccc21 | 11.1% | – |
| Cc1ccc(S(=O)(=O)N2CCN(c3nc(C(C)C)c4c(c3C#N)CC(C)(C)OC4)CC2)cc1 | 10.2% | – |
| CC(C)(C)c1nnc2sc(SCC(=O)c3ccccc3)nn2c1=O | 13.9% | – |
| Cc1ccc(CNC(=O)c2cc3c(=O)n4ccccc4nc3n(CC3CCCO3)c2=N)cc1 (stereo not given) | – | 10 µM (active) |
| CCN(CC)CCN1C(=O)c2cccc3cc(N)cc(c23)C1=O | 3.77% | – |
| CN(C)S(=O)(=O)c1ccc2c(c1)/C(=C/c1cc3c([nH]1)CCCC3)C(=O)N2 | 1.89% | – |
| Cn1c(N2CCOCC2)nc2c1c(=O)n(Cc1ccc(Cl)c(Cl)c1)c(=O)n2C | 13% | – |
| Cn1c(N2CCN(c3ccccn3)CC2)nc2c1c(=O)n(Cc1ccc(Cl)cc1)c(=O)n2C | 13.9% | – |
| Cc1ccc(S(=O)(=O)N2CCN(c3nc(C)c4c(c3C#N)CC(C)(C)OC4)CC2)cc1 | 22.2% | – |
| CC1(C)Cc2c(C#N)c(NCCc3ccccc3)nc(-c3ccco3)c2CO1 | – | 5.01 µM (active) |
| C=C1C(=O)O[C@@H]2[C@H]3O[C@]3(C)CCC=C(C)CC[C@@H]12 | -1.87% | – |
| O=C1Nc2ccc(I)cc2/C1=C/c1cc(Br)c(O)c(Br)c1 | 17% | – |
| O=c1c(O)c(-c2ccc(O)cc2)oc2cc(O)ccc12 | 9.35% | – |
